# Results published in PubChem BioAssay (EPA / NIEHS).
# Several values for one entry are separate records, joined by “and”; a condition that tells them apart may be missing. Equal entries are not always repeated. Inconclusive results are not listed. A structure can be active in one record and inactive in another. Activity calls are given as the source filed them. The calls were made as follows, unless noted: active = hit-call score of the fitted dose curve at least 0.9, where 1 is the maximum; inconclusive = response in the unintended direction; inactive = score below 0.9.
# Assays:
# [1] = biological target: Norway rat Vesicular Monoamine Transporter (VMAT2), neurotransmitter transporter, Slc18a2 (gene 25549) (UniProt Q01827); test: NVS_TR_rVMAT2: NovaScreen (NVS) Transporter Assay for Norway rat Vesicular Monoamine Transporter (VMAT2), neurotransmitter transporter (AID 2283376);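 also: actives lower the bound radioligand signal below the DMSO level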
# Summary of the method: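 Tissue: rat forebrain extract. Format: competitive radioligand binding, cell-free. Timepoint: 1 h. Readout: filter radiodetection/scintillation. Screen: 25 uM in duplicate, then concentration series for actives. Baseline: DMSO.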
# [2] = tested on: guinea pig Dopamine Transporter (DAT), gene 100714898; test: NVS_TR_gDAT: NovaScreen (NVS) Transporter Assay for guinea pig Dopamine Transporter (DAT) (AID 2283369);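 also: active compounds lower bound radioligand signal relative to DMSO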
# Summary of the method: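 Radioligand displacement on membranes from guinea pig striatum, 2 h exposure, bound label counted by filtration and scintillation. Tested at 25 uM in duplicate, then actives in concentration series to 50 uM; DMSO as negative control.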
# [3] = biological target: human Dopamine Transporter (DAT), SLC6A3 (gene 6531) (UniProt Q01959); test: NVS_TR_hDAT: NovaScreen (NVS) Transporter Assay for human Dopamine Transporter (DAT) (AID 2283374);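 also: activity means loss of bound radioligand signal relative to DMSO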
# Summary of the method: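 Test chemicals were first screened in duplicate at 25 uM, with actives retested as concentration series. Displacement of a specific radioligand from cell-free human dopamine transporter was measured after 1 h by filtration and scintillation counting.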
# [4] = biological target: mouse Estrogen Receptor alpha (Era), Esr1 (gene 13982) (UniProt P19785); test: NVS_NR_mERa: NovaScreen (NVS) Nuclear Receptor Binding Assay for mouse Estrogen Receptor alpha (Era) (AID 2283378);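 also: hit means loss of bound radioligand signal relative to DMSO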
# Summary of the method: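 Filter radiodetection of radioligand displacement from extracted receptor protein, measured 18 h post-dose. Single 25 uM concentration in duplicate initially, with concentration-series follow-up. Binding loss fitted relative to DMSO.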
# [5] = biological target: Estrogen receptor beta (Homo sapiens) (UniProt Q92731); test: OT_ER_ERbERb_1440: Odyssey Thera (OT) 24-hour HEK293T Protein-Complementation Assay for Estrogen Receptor-beta/-beta Homodimer (AID 2283380);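 also: fluorescence gain from ER beta LBD homodimer complementation read by laser scanning cytometry; scored as signal increase over DMSO baseline for both agonists and antagonists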
# Summary of the method: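 Fluorescence increase, nuclear for agonists or whole-cell for antagonists, relative to DMSO vehicle, quantified by laser scanning cytometer after fixation and Draq5 staining. Readout from 24 h treatment of HEK293T cells carrying complementation-paired ER beta LBD (aa 310-547).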
# [6] = biological target: Bile acid receptor (Homo sapiens) (UniProt Q96RI1); test: OT_FXR_FXRSRC1_0480: Odyssey Thera (OT) 8-hour HEK293T Protein-Complementation Assay for Farnesoid X receptor/SRC-1 Co-activator (AID 2283383)
# Summary of the method: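 Co-activator recruitment to FXR was measured in living HEK293T cells, where interaction of the two fused partners restored an active fluorescent reporter. Signal gain after 8 h treatment was referenced to DMSO.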
# [7] = biological target: guinea pig Sigma Receptor, Non-selective Binding, SIGMAR1 (gene 100135589) (UniProt Q60492); test: NVS_OR_gSIGMA_NonSelective: NovaScreen (NVS) Nuclear Receptor Binding Assay for guinea pig Sigma Receptor, Non-selective Binding (AID 2283367)
# Summary of the method: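 gp brain membr., radioligand displacement, 1 h, filtration + scint. counting; DMSO = baseline; 25 uM x2 primary, conc.-response confirm.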
# [8] = biological target: Peroxisome proliferator-activated receptor gamma (Homo sapiens) (UniProt P37231); test: NVS_NR_hPPARg: NovaScreen (NVS) Nuclear Receptor Binding Assay for human Peroxisome Proliferator-activated Receptor gamma (PPARg) (AID 2283370)
# Summary of the method: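 Fluorescence polarization readout of ligand binding to extracted human PPARg, measured at 2 h. Duplicate single-point screen at 25 uM, then concentration-series retesting; activity defined as signal loss versus DMSO.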
# [9] = biological target: human Norepinephrine Transporter (NET), SLC6A2 (gene 6530) (UniProt P23975); test: NVS_TR_hNET: NovaScreen (NVS) Transporter Assay for human Norepinephrine Transporter (NET) (AID 2283377);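 also: cell-free membrane protein extracted from CHO cells expressing human NET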;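 as to AC50: displacement of radioligand from human NET seen as loss of scintillation signal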
# Summary of the method: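 Scintillation counts of filter-retained radioligand served as the readout, taken 1 h post-dosing in a cell-free CHO-derived system. Test chemicals ran first at 25 uM in duplicate; confirmed hits were retested across concentrations.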
# [10] = biological target: rat Androgen Receptor (AR), Ar (gene 24208) (UniProt P15207); test: NVS_NR_rAR: NovaScreen (NVS) Nuclear Receptor Binding Assay for rat Androgen Receptor (AR) (AID 2283366)
# Summary of the method: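 Cell-free radioligand binding on extracts of prostate from testosterone-pretreated rats, read by filter-based scintillation counting 18 h after dosing. Loss of bound signal fitted positively versus DMSO; primary screen in duplicate at 25 uM, actives followed up in concentration series.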
# [11] = biological target: human Adenosine Transporter (Adot), SLC29A1 (gene 2030) (UniProt Q99808); test: NVS_TR_hAdoT: NovaScreen (NVS) Transporter Assay for human Adenosine Transporter (Adot) (AID 2283368)
# Summary of the method: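 U937-derived membranes, cell-free radioligand binding, filter scintillation 1 h after dosing. 25 uM duplicate screen; hits (e.g. 30% inhibition) run in concentration-response up to 50 uM; loss of signal versus DMSO.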
# [12] = biological target: human Serotonin Transporter (SERT), SLC6A4 (gene 6532) (UniProt P31645); test: NVS_TR_hSERT: NovaScreen (NVS) Transporter Assay for human Serotonin Transporter (SERT) (AID 2283372)
# Summary of the method: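 Radioligand binding to native SERT in human platelet membranes, read by filter-based scintillation counting 1 h after dosing. Primary screen in duplicate at 25 uM; actives followed up in concentration series; loss of signal versus DMSO baseline.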
# [13] = tested on: rat Norepinephrine Transporter (NET), gene 83511; test: NVS_TR_rNET: NovaScreen (NVS) Transporter Assay for rat Norepinephrine Transporter (NET) (AID 2283373)
# Summary of the method: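 Rat forebrain membranes; radioligand binding measured by filter-based scintillation counting 1 hour after dosing. Loss of specific binding versus DMSO baseline scored; primary screen in duplicate at 25 uM, actives followed up in concentration series.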
# [14] = biological target: rat Serotonin Transporter (SERT), Slc6a4 (gene 25553) (UniProt P31652); test: NVS_TR_rSERT: NovaScreen (NVS) Transporter Assay for rat Serotonin Transporter (SERT) (AID 2283375)
# Summary of the method: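 Radioligand binding with competitive displacement on rat forebrain membrane preparations, counted by filtration and scintillation after 1 h. Primary single-point duplicates at 25 uM; active chemicals followed up in concentration-response. DMSO served as baseline.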
# [15] = biological target: Agonist Androgen Response Element (ARE), AR (gene 367) (UniProt P10275); test: OT_AR_ARELUC_AG_1440: Odyssey Thera (OT) 24-hour CHO-K1 Luciferase Assay for Agonist Androgen Response Element (ARE) (AID 2283379)
# Summary of the method: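 Agonist mode, 24 h exposure in CHO-K1 ARE-luciferase cells; values reflect luminescence induction over vehicle.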
# [16] = biological target: Estrogen receptor (Homo sapiens) (UniProt P03372); test: OT_ERa_GFPERaERE_0480: Odyssey Thera (OT) 8-hour HeLa Transcription Induction Assay for Estrogen Receptor (AID 2283381; active = hit-call score of the fitted dose curve at least 0.9, where 1 is the maximum; inactive = score below 0.9)
# Summary of the method: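 Cells (HeLa) receive compound; after 8 h, reporter fluorescence is imaged and quantified by high-content analysis. Gain-of-signal relative to DMSO gives the endpoint.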
# [17] = biological target: Estrogen receptor (Homo sapiens) (UniProt P03372); test: OT_ERa_GFPERaERE_0120: Odyssey Thera (OT) 2-hour HeLa Transcription Induction Assay for Estrogen Receptor (AID 2283382)
# Summary of the method: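 Measures ESR1 pathway reporter gain-of-signal in HeLa cells after a 2-hour treatment, detected as fluorescent protein induction by microscopy, DMSO as baseline.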
# Sequence of Estrogen receptor (Homo sapiens) (P03372 whole entry, looked up): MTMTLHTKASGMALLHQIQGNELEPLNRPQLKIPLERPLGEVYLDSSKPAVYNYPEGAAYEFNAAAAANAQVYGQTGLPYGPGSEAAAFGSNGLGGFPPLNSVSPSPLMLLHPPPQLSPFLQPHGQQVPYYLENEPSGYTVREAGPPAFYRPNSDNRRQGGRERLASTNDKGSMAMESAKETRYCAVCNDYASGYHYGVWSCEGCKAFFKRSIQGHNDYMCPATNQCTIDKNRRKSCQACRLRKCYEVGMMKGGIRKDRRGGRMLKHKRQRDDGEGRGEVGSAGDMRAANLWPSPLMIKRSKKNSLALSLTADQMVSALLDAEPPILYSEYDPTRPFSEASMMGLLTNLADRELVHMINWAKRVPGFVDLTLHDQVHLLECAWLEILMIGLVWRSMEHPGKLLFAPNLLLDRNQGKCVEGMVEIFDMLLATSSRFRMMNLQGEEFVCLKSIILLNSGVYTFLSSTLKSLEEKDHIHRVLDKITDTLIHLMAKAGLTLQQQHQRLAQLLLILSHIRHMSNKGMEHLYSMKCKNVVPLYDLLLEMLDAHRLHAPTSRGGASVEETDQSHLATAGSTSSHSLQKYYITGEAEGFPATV
# Sequence of Estrogen receptor beta (Homo sapiens) (Q92731 whole entry, looked up, the tested form may be a part): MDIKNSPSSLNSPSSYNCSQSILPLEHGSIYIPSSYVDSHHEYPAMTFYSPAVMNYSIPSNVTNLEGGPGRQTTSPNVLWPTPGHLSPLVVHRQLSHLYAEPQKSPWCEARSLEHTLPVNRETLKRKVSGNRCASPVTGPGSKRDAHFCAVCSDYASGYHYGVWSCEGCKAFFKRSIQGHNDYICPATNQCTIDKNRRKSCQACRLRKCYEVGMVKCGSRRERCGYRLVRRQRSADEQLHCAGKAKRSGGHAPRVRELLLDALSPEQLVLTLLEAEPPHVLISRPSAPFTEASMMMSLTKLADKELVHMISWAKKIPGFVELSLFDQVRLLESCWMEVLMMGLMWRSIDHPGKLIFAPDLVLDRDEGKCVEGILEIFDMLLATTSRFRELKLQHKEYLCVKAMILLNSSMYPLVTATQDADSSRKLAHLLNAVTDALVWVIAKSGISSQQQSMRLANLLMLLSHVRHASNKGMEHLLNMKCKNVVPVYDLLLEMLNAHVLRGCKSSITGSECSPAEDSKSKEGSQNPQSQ
# Sequence of human Norepinephrine Transporter (NET), SLC6A2 (gene 6530) (P23975 whole entry, looked up): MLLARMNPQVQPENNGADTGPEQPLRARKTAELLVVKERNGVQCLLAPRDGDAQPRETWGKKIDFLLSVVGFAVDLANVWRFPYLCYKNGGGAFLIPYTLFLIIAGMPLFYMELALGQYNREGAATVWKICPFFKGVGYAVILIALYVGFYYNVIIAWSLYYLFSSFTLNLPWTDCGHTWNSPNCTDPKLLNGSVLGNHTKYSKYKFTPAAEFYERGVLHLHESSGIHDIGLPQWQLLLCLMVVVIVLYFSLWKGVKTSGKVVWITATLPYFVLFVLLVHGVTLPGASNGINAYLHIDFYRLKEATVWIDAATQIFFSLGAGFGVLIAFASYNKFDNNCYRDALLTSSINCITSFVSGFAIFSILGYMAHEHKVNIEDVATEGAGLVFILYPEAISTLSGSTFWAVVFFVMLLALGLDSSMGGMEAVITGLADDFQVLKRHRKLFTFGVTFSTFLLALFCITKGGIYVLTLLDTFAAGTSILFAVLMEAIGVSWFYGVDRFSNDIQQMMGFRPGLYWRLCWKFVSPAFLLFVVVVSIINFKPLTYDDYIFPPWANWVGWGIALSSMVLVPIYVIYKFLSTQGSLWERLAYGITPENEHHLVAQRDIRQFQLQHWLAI
# Sequence of guinea pig Sigma Receptor, Non-selective Binding, SIGMAR1 (gene 100135589) (Q60492 whole entry, looked up): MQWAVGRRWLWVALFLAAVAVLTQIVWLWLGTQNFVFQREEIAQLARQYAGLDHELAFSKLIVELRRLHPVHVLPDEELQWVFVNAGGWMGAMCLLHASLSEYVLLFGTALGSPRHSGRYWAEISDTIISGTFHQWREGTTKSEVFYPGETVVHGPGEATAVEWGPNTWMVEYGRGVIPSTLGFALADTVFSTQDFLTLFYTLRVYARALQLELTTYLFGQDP
# Sequence of human Dopamine Transporter (DAT), SLC6A3 (gene 6531) (Q01959 whole entry, looked up): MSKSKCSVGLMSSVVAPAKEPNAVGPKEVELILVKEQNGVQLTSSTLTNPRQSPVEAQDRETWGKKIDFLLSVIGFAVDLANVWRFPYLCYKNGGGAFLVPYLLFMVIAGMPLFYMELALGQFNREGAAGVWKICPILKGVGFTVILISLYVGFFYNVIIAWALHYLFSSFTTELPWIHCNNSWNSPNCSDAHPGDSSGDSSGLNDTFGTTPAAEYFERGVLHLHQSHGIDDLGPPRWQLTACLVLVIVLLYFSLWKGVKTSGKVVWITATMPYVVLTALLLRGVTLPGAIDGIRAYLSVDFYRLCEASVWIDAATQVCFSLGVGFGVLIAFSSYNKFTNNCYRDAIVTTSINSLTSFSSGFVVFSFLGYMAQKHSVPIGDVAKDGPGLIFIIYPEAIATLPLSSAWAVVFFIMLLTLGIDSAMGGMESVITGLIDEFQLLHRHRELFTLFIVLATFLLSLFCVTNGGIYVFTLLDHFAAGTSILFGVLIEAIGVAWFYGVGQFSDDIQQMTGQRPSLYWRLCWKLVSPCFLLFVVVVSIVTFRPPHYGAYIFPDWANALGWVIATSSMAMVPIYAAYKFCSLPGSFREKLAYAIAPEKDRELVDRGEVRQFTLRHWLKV
# Sequence of Bile acid receptor (Homo sapiens) (Q96RI1 whole entry, looked up, the tested form may be a part): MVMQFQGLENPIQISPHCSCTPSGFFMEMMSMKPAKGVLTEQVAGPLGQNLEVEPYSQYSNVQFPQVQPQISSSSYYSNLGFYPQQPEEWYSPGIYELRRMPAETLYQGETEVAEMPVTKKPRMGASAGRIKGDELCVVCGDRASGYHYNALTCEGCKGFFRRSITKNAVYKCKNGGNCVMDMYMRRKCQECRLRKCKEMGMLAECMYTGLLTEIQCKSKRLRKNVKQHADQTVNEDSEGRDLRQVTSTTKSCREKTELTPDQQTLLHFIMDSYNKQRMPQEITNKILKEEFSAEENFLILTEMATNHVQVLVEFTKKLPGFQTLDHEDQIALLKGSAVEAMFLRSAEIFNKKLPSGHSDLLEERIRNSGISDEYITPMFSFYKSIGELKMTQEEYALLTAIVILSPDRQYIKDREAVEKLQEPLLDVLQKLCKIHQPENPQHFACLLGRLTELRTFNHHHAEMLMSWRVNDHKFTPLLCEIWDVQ
# Sequence of rat Androgen Receptor (AR), Ar (gene 24208) (P15207 whole entry, looked up): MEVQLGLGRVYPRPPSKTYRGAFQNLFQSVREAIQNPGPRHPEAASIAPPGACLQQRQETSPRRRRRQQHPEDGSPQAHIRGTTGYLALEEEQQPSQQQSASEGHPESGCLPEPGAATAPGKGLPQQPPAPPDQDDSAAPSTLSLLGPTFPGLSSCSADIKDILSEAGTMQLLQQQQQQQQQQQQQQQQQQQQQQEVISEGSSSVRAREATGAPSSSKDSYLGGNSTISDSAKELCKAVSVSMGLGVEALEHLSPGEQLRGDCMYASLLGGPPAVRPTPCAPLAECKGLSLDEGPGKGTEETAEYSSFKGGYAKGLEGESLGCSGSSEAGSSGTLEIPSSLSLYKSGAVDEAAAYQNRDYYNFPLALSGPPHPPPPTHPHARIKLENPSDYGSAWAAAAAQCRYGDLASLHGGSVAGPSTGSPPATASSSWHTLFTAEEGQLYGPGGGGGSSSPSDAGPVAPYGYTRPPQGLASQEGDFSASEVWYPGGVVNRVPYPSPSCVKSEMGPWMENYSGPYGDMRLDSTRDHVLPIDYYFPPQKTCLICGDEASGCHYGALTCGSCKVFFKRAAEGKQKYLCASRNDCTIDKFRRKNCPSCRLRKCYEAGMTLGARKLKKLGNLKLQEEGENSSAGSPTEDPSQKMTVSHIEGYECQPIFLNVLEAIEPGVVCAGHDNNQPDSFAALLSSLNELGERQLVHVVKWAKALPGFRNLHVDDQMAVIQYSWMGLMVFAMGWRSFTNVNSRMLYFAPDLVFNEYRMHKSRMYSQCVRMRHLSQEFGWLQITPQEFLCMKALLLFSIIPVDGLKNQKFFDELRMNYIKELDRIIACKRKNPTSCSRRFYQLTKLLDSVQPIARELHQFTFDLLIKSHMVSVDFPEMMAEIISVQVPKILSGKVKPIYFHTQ
# Sequence of Agonist Androgen Response Element (ARE), AR (gene 367) (P10275 whole entry, looked up): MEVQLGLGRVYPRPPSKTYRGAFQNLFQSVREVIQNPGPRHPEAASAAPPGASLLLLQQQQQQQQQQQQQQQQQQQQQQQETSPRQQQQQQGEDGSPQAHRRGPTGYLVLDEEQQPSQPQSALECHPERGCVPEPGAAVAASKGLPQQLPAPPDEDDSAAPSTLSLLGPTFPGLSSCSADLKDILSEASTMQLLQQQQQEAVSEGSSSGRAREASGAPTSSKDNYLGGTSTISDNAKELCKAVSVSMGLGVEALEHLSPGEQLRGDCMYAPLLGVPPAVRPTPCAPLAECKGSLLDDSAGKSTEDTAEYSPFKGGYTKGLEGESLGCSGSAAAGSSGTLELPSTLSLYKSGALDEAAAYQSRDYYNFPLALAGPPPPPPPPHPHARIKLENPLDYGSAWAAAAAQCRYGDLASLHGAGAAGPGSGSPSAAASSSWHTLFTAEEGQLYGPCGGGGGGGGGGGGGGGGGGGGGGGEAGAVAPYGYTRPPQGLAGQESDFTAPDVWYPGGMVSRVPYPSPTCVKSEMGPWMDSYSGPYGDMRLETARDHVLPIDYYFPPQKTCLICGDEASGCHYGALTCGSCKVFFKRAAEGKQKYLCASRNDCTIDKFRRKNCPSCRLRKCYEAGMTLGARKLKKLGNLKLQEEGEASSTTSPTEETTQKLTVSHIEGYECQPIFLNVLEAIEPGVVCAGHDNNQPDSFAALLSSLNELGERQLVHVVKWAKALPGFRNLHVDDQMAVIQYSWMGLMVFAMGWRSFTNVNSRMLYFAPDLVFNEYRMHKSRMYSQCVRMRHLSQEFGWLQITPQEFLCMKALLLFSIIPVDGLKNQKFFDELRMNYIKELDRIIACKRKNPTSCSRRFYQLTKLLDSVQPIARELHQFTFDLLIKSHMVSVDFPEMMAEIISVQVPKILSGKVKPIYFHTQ
smiles,measurement,setting,value
CCCCC(CC)CO[N+](=O)[O-] (configuration not stated),outcome,[1],inactive
Oc1ccc(-c2ccccc2)cc1,AC50,[2],11.9 µM (active)
same,AC50,[3],10.7 µM (active)
same,AC50,[4],17.7 µM (active)
same,AC50,[5],11.8 µM (active)
same,AC50,[6],33.3 µM (active)
C(=NC1CCCCC1)=NC1CCCCC1,AC50,[7],30.8 µM (active)
O=C(O)C(F)(F)C(F)(F)C(F)(F)C(F)(F)C(F)(F)C(F)(F)C(F)(F)C(F)(F)C(F)(F)C(F)(F)F,AC50,[8],6.31 µM (active)
same,outcome,[9],inactive
same,outcome,[5],inactive
same,outcome,[6],inactive
CCN1CCC2(CC1)COc1cc3c(cc12)N(C(=O)c1ccc(-c2ccc(-c4nnc(C)o4)cc2C)cc1)CC3,outcome,[10],inactive
same,AC50,[7],3.01 µM (active)
same,AC50,[11],1.11 µM (active)
same,AC50,[2],7.47 µM (active)
same,outcome,[12],inactive
same,outcome,[13],inactive
same,AC50,[3],6.34 µM (active)
same,AC50,[14],7.6 µM (active)
same,AC50,[9],10.1 µM (active)
same,AC50,[4],0.174 µM (active)
same,outcome,[15],inactive
same,outcome,[5],inactive
same,outcome,[16],inactive
same,outcome,[17],inactive
CNC(=O)O/N=C/C(C)(C)S(C)=O (configuration not stated),outcome,[8],inactive
same,outcome,[5],inactive
same,outcome,[16],inactive
same,outcome,[6],inactive
COC(=O)c1sccc1S(=O)(=O)NC(=O)Nc1nc(C)nc(OC)n1,outcome,[8],inactive
same,outcome,[5],inactive
same,outcome,[16],inactive
same,outcome,[17],inactive
ClC1(Cl)C2(Cl)C3(Cl)C4(Cl)C(Cl)(Cl)C5(Cl)C3(Cl)C1(Cl)C5(Cl)C24Cl (configuration not stated),outcome,[8],inactive
same,outcome,[15],inactive
same,outcome,[16],inactive
same,outcome,[17],inactive
same,outcome,[6],inactive
Nc1cccc2ccccc12,outcome,[7],inactive
same,AC50,[9],14.8 µM (active)
CC(=[OH+])/C=C(/C)[O-].CC(=[OH+])/C=C(/C)[O-].CC(=[OH+])/C=C(/C)[O-].[Fe],outcome,[1],inactive
O=C(O)C(F)(F)C(F)(F)C(F)(F)C(F)(F)C(F)(F)C(F)(F)F,outcome,[8],inactive
same,outcome,[5],inactive
same,outcome,[6],inactive
CCCCCCCCC(=O)NCc1ccc(O)c(OC)c1,outcome,[1],inactive
CCC(C)(C)c1ccc(O)c(C(C)(C)CC)c1,outcome,[8],inactive
same,outcome,[5],inactive
same,outcome,[16],inactive
COP(=S)(OC)Oc1ccc(S(=O)(=O)N(C)C)cc1,outcome,[1],inactive
O=C/C=C/c1ccccc1,outcome,[8],inactive
same,outcome,[16],inactive
Nc1ccc(Cl)cc1C(=O)c1ccccc1,AC50,[2],6.19 µM (active)
same,AC50,[3],1.73 µM (active)
same,AC50,[9],12 µM (active)
O=C(NCO)NCO,AC50,[8],25 µM (active)
same,outcome,[16],inactive
same,outcome,[17],inactive
NC(=S)Nc1ccccc1,AC50,[7],33 µM (active)
same,AC50,[9],15.4 µM (active)
O=Cc1cccc(Oc2ccccc2)c1,AC50,[3],5.52 µM (active)
O=C(O)C(Cl)(Cl)Cl,outcome,[1],inactive
COc1cc(-c2ccc(N)c(OC)c2)ccc1N,AC50,[11],14.2 µM (active)
same,outcome,[8],inactive
same,outcome,[13],inactive
same,AC50,[9],10.3 µM (active) and 7.7 µM (active)
N#CCCO,outcome,[10],inactive
COP(=S)(OC)Oc1ccc(Sc2ccc(OP(=S)(OC)OC)cc2)cc1,AC50,[10],16.1 µM (active)
same,outcome,[10],inactive
same,AC50,[8],0.13 µM (active)
same,outcome,[8],inactive
same,AC50,[9],1.39 µM (active)
same,outcome,[15],inactive
same,AC50,[5],33.8 µM (active)
same,outcome,[16],inactive
O=C(Cl)c1ccc(Cl)cc1,outcome,[1],inactive
same,outcome,[9],inactive
O=[N+]([O-])c1ccc(O)c([N+](=O)[O-])c1,outcome,[10],inactive
same,outcome,[8],inactive
same,outcome,[15],inactive
same,outcome,[5],inactive
same,outcome,[16],inactive
O=C1C(Cl)=C(Cl)C(=O)c2ccccc21,outcome,[8],inactive
same,outcome,[5],inactive
same,outcome,[16],inactive
CN(C)N=O,outcome,[8],inactive
same,outcome,[5],inactive
O=[N+]([O-])c1ccc2c3c(cccc13)CC2,AC50,[14],18.2 µM (active)
